Hits are enriched below; roughly 13% of the tested compounds scored in any of these assays.
Marburg entry inh: blocks Marburg virus binding to or entry into cells. 300,000 tested, 1.8% active. Marburg virus pseudotyped entry inhibition, cell reporter. Potency, µM (highest dose often 37.8 µM), without a hit: at the highest dose activity change, negative = inhibition, usual class: inhibitors. AID 540276; calls by dose curve; tested in HEK293 cells; note: potency is the fitted concentration of half-maximal effect; % is set by controls: 0 for no effect and ±100 for the full control effect
FMDV inh: antivirals against foot and mouth disease virus. FMDV antiviral cell-based qHTS. Potency, µM (top dose mostly 57.9 µM), inactives show at the top dose activity change, negative = inhibition, most hits filed as inhibitors. 410,000 tested, 1.2% active. AID 1159524; calls by dose curve; tested in HEK293T cells; note: read-out not given here; potency is the fitted concentration of half-maximal effect; % is set by controls: 0 for no effect and ±100 for the full control effect; nearly all actives have a fitted effect of over 45% in size
Shiga toxin inh: inhibitors of Shiga toxin in Vero cells. Vero cells, Shiga toxin protein synthesis inhibition reporter. inhibition, % at 38.7 µM. 290,000 tested, 9.2% active; in the data active = inhibition mostly above about 28%, no sharp cut-off; inactive = mostly below about 43%; note: 0% is about no effect
HCV inhibitor: inhibitors of hepatitis C virus infection; Huh7.5.1 HCVcc-Cre infection, luciferase reporter, 44 h; Potency, µM (doses to about 41.8 µM), inactives show top-dose activity change, negative = inhibition, actives largely listed as inhibitors; 340,000 tested, 3.4% active; active = well fitted inhibition curve with a large enough effect; inconclusive = small, poorly fitted or top-dose-only effect, or another doubt; inactive = no such curve, though single readings can be large or run the other way; note: potency is the fitted concentration of half-maximal effect; % is set by controls: 0 for no effect and ±100 for the full control effect
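Seed cells (1,000/well) for 4 h; treat with compound and infect with HCVcc-Cre, moi about 0.5. Incubate 44 h, then detect luciferase activity.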
CHX counter: counter-screen hit for Shiga toxin inhibitors, cycloheximide | cell reporter, cycloheximide protein synthesis inhibition counterscreen | max response, % | 300,000 tested, 12% active | AID 2314; in the data active = max response mostly above about 13%, no sharp cut-off; inactive = mostly below about 14%; note: read at 38.3 µM for the half of the compounds with a filed dose; 0% is about no effect
LASV entry inh: inhibitors of Lassa virus binding or cell entry. Lassa virus pseudotype entry inhibition, cell reporter. Potency, µM (doses to about 37.9 µM), for the others: at the top dose activity change, negative = inhibition, hits mostly inhibitors. 300,000 tested, 1.2% active; calls by dose curve; tested in HEK293 cells; note: potency is the fitted concentration of half-maximal effect; % is set by controls: 0 for no effect and ±100 for the full control effect; nearly all actives have a fitted effect of over 50% in size
Active calls of the source: *; ? = inconclusive; . = no result shown; ! = not confirmed by another sample; [ ] = dose if it differs, or a comment.

SMILES	Marburg entry inh	FMDV inh	Shiga toxin inh	HCV inhibitor	CHX counter	LASV entry inh
COc1ccc(-c2nnc(NC(=O)C3CCCO3)s2)cc1 (stereo unspecified)	-3.4%	45.2%	129.7*	-4.2%	37.8*	-15.7%
CCCNCc1cc(OC)c(OCC(=O)Nc2ccccc2)cc1Br	?	10.6%	-11.1	?	10.4	-2.2%[46.1 µM]
Cc1c(C)n2c(SCC(=O)NC3CCCCC3)nnc2[nH]c1=O	-7.7%[46.1 µM]	-14.6%	.	-0.7%[8.37 µM]	.	-11.8%
CC(C)c1nnc(NC(=O)CCS(=O)(=O)c2ccccc2)s1	-9.4%[46.1 µM]	22.2%	43.6*	3.7%	9.0	0.3%
O=[N+]([O-])/C=C/c1c(Cl)cccc1Cl	10µM*	7.94µM*	.	8.91µM*	.	-4.7%
O=C(COc1ccccc1)Nc1nc2c(s1)CCCC2	6.31µM*	44.5%	83.3*	-24.4%	38.7*	?
O=C(CSc1nc2ccc([N+](=O)[O-])cc2[nH]1)NC1CCCCC1	?	?	-12.6	-22.1%	-1.9	4.1%
O=C(NCc1ccc(Cl)cc1)c1ccc(CSc2nc3ccncc3[nH]2)cc1	-16.5%[46.1 µM]	-31.8%	-3.8	3.4%	1.7	?
CCn1c(=O)c2cc(C(=O)N(C)c3cc(Cl)c(OC)cc3OC)sc2c2ccccc21	11.0%[46.1 µM]	-20.6%	.	.	.	15.9%[46.1 µM]
CC(=O)c1ccc(S(=O)(=O)Nc2cccc(-c3ccc(N4CCCCC4)nn3)c2)cc1	.	20.4%	.	.	.	-23.2%[46.1 µM]
Cc1cc(C)c(C)c(OCC(=O)O/N=C(\N)c2cccnc2)c1	.	-14.9%	-0.3	?	6.1	.
COc1ccccc1-n1c(C)nc2cc(C(=O)NCC3CCCO3)ccc21 (stereo unspecified)	3.3%[46.1 µM]	-13.2%	17.7	10.3%	2.4	-0.5%[46.1 µM]
O=C(OCC#CCSc1nc2ccccc2s1)c1ccco1	?	49.9%	69.1	.	36.6*	35.8%[14.3 µM]
Cc1ccc2cc(CCl)c(Cl)nc2c1	?	?	-6.7	10µM*	-2.4	2.3%
O=C(CSc1nc2ccc([N+](=O)[O-])cc2[nH]1)NC1CCCCCC1	?	5.62µM*	-1.5	14.1µM*	0.2	-24.5%
COCC1CCCCN1C(=O)c1ccc2nc(Cc3ccc(OC)c(OC)c3)oc2c1 (stereo unspecified)	.	-27.9%	17.8	?	12.3*	.
C/C(CC(=O)Nc1cc(Cl)ccc1Cl)=N\NC(=O)c1ccco1	-23.3%	-6.9%	82.6*	-0.1%	51.1*	-4.0%
C[C@@H]1CN(Cc2ccc3c(c2)CN(C(=O)CCc2nc4ccc(F)cc4[nH]2)CCO3)C[C@H](C)O1	.	-1.3%	.	.	.	.
NS(=O)(=O)c1ccc(NC(=O)Nc2ccc(S(N)(=O)=O)cc2)cc1	0.3%[46.1 µM]	-16.5%	0.9	8.0%	-1.0	-4.4%
CCn1c(=O)c2cc(C(=O)NCCN3CCOCC3)sc2c2ccccc21	.	-0.8%	-9.1	11.2µM*	-0.5	.
Cc1ccc(C(=O)N[C@H](C(=O)Nc2sccc2C(N)=O)C(C)C)cc1	-2.9%[46.1 µM]	4.2%	18.4	-20.1%	17.9*	?
CCCCCCCCCCCCCCCC[n+]1cccc(C(=O)N(CC)CC)c1	7.08µM*	-23.9%	-12.6	6.2%	-0.9	11.2µM*
O=c1sc2ccccc2n1CCCOc1ccccc1	5.5%[46.1 µM]	55.8%	118.7*	?	42.3*	25.6%
CN(Cc1ccc(Cl)c(Cl)c1)C(=O)c1cccc(S(=O)(=O)N2CCN(Cc3ccccc3)CC2)c1	.	-20.8%	.	10µM*	.	.
CC(=O)[C@@]1(C)OC(N)=C(C#N)[C@@H](c2ccccc2)C1(C#N)C#N	-0.1%	.	.	.	.	.
SMILES	Marburg entry inh	FMDV inh	Shiga toxin inh	HCV inhibitor	CHX counter	LASV entry inh
COc1cc2c(cc1OC)CN(C(=O)COc1ccccc1C#N)CC2	-26.0%[46.1 µM]	17.1%	19.1	-21.6%	22.0*	-5.3%[46.1 µM]
CCCCCCCNC(=O)CC(NS(=O)(=O)c1ccc(NC(C)=O)cc1)C(C)C (stereo unspecified)	-10.1%	0.4%	-4.1	4.7%	-2.1	?
CCOc1cc2c(cc1OCC)-n1cccc1C(c1ccccc1F)NC2 (stereo unspecified)	?	-24.7%	-14.7	-13.3%	2.0	?
CCNC(=O)Cn1cnc2c1c(=O)n(C)c(=O)n2C	12.5%[46.1 µM]	7.4%	-6.0	12.8%	-0.9	-21.2%
N=c1c2c3c(sc2ncn1Cc1ccco1)CCCCC3	0.0%	-6.7%	42.0	-28.9%	21.3*	-0.4%
COC(=O)[C@@]1(Cc2ccccc2)[C@H]2c3cc(C(=O)N4CCCC4)n(CCSCCO)c3C[C@H]2CN1C(=O)c1ccccc1	-24.2%	.	-14.2	1.2%[8.37 µM]	-3.5	-10.5%
Fc1ccc(NC(=S)N2CCCc3ccccc32)cc1	11.1%	0.6%	51.2*	-0.4%	10.0	-13.8%
Cc1c(Cl)cccc1N/C(=N/S(=O)(=O)c1cccs1)c1ccccc1	?	4.4%	-18.6	-6.2%	-3.8	-14.6%
Cc1cc(NC(=O)COC(=O)c2cc([N+](=O)[O-])ccc2N2CCOCC2)ccc1Br	?	31.6µM*	.	7.08µM*	.	?
COc1ccc(-c2csc(N3CCN(C(=O)c4ccccc4)CC3)n2)cc1	?	?	12.9	9.8%	-1.7	-13.0%
Cc1ccc(S(=O)(=O)NC(C)(C)CSc2nnc(Nc3ccccc3)s2)cc1	?	?	-18.6	17.8µM*	-3.3	?
O=C(Cn1ncc2c3ccccc3n(Cc3ccc(Cl)cc3)c2c1=O)NCCCc1ccccc1	?	2.5%	.	.	.	1.2%[46.1 µM]
Cc1c(Cl)c([N+](=O)[O-])nn1Cc1ccc(C(=O)Nc2ccc(Cl)cn2)o1	?	-22.2%	-10.8	-3.8%	-2.1	-3.0%
CCCc1ccc(C(=O)CCC(=O)NNC(=O)c2ccncc2)cc1	.	-8.4%	-3.6	1.2%	8.8	.
COc1ccc(N2C(=O)CS(=O)(=O)C23C(=O)N(Cc2ccccc2F)c2ccccc23)cc1Cl (stereo unspecified)	.	0.0%	.	.	.	-21.3%[46.1 µM]
COc1ccccc1N(CC(=O)N/N=C/c1ccc(OCC(=O)NCc2ccco2)cc1)S(=O)(=O)c1ccc(C)cc1	?	-24.7%	-15.3	5.01µM*	-1.7	?
O=C(NCNC(=O)NC1C(=O)NC(=O)N1CO)NC1C(=O)NC(=O)N1CO (stereo unspecified)	.	-14.8%	.	9.4%	.	.
CC1CCN(C(=O)COc2cccc3c2CCN(C)C3=O)CC1	-18.5%[46.1 µM]	8.5%	17.4	-0.7%	17.9	-0.1%
Cc1ccccc1NC(=O)Nc1cc(S(N)(=O)=O)ccc1C	3.9%	.	12.0	-12.1%	6.6	-16.0%
N#Cc1ccc(OCC(=O)OCC(=O)c2ccccc2)cc1	-6.8%	33.6%	.	32.9%	.	2.1%
COc1ccc(C(=O)Nn2c(SCC(=O)NCC3CCCO3)nc3ccccc3c2=O)cc1 (stereo unspecified)	?	11.2µM*	-9.9	-8.9%	-2.4	7.3µM*
COc1ccc(/C=C2/SC(=S)N(CCCC(=O)Nc3ccccc3C(=O)O)C2=O)cc1	7.94µM*	8.91µM*	-9.6	27.6%	-10.0	2.82µM*
CCCCNC(=O)N1CCOCCOCCN(C(=O)NCCCC)CCOCCOCC1	19.7%	0.0%	-6.3	?	-1.1	10.1%
COc1ccc(C(CCNCc2ccc(N(C)C)cc2)c2ccccc2OC)cc1 (stereo unspecified)	?	?	0.9	?	-3.3	15.8µM*
O=C(N/N=C/c1ccc2nccnc2c1)c1cccc([N+](=O)[O-])c1	-14.8%[46.1 µM]	33.8%	5.3	-6.0%	0.3	22.3%

Screening results (PubChem)
